Shown are actives, neighbours in structure and some others; about 3.3% of the full set was active somewhere.
RE007 growth inh: less growth of the S. pombe RE007 Vpr strain. S. pombe RE007 Vpr strain, BacTiter-Glo ATP luminescence, 24 h. Potency, µM (highest dose often 92.2 µM), actives largely listed as inhibitors. 360,000 compounds, 0.21% hits. AID 651644; active means well fitted falling curve with a large enough effect; inconclusive means small, poorly fitted or top-dose-only effect; inactive means no such curve, though single readings can be large or run the other way; further: nearly all actives have a fitted effect of over 50% in size
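Fission yeast strain RE007, carrying one chromosomally integrated HIV-1 vpr copy, was seeded at OD 0.01 in PMG+AL medium with 23 nL pinned compound. After 24 h at 30 °C and 99% humidity, viability was read by BacTiter-Glo luminescence.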
NS1 function inh: inhibitors of influenza NS1 protein function; AID 2326; 270,000 compounds, 0.4% hits; Potency, µM (doses to about 46.1 µM); calls by dose curve; further: actives are rising curves; nearly all actives have a fitted effect of over 50% in size
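Compounds were scored for reversing the slow growth caused by influenza A NS1 in S. cerevisiae, measured by optical density at 600 nm. Assay medium contained 2% galactose at pH 6.0; NS1-free yeast of the same strain were the positive control.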
LmPK inh: blocks Leishmania mexicana pyruvate kinase activity | Q27686 | purified LmPK, Kinase-Glo ATP luminescence, 1 h | Potency, µM (top dose mostly 57.5 µM), actives largely listed as inhibitors | 290,000 compounds, 0.37% hits | AID 1721
Target sequence (Q27686 whole entry, looked up): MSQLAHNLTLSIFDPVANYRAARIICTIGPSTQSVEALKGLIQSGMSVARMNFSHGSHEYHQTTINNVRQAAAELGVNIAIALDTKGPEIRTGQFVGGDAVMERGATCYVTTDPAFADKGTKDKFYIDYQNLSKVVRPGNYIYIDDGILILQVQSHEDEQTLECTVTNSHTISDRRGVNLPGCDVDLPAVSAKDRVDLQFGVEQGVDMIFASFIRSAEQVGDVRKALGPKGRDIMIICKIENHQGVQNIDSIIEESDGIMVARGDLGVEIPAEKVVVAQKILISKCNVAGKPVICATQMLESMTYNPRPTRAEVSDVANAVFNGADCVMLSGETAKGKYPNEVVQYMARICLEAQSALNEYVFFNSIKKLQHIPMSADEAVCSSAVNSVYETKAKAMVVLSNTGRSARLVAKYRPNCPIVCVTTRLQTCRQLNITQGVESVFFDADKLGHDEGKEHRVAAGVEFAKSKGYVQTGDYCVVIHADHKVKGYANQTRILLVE
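0.1 nM LmPK, 0.5 mM PEP, 0.1 mM ADP; 50 mM imidazole pH 7.2, 7 mM MgCl2, 50 mM KCl; 1 h RT. Kinase-Glo luminescence readout, normalized to no-enzyme (full inhibition) and uninhibited wells.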
TbPYK inhibitor: inhibitors of Trypanosoma brucei pyruvate kinase; Q57TT1; TbPYK enzyme, Kinase-Glo Plus ATP luminescence, 45 min; Potency, µM (highest dose often 76.8 µM), hits mostly inhibitors; 410,000 compounds, 0.12% hits; further: nearly all actives have a fitted effect of over 50% in size
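Enzyme and substrate buffer are dispensed first and compound is pin-transferred. ADP at 130 uM final then starts the reaction, which runs 45 min at room temperature. Detection reagent is added for 10 min before luminescence is imaged.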
SARS PLP yeast: blocks SARS-CoV papain-like protease in a yeast assay; 330,000 compounds, 0.19% hits; AID 485353; S. cerevisiae expressing SARS-CoV PLpro, growth rescue; Potency, µM (highest dose often 32.9 µM), actives largely listed as activators; calls by dose curve; further: nearly all actives have a fitted effect of over 55% in size
Sm TGR inh: inhibitors of Schistosoma mansoni thioredoxin glutathione reductase; AID 485364; Potency, µM (doses to about 114 µM), actives largely listed as inhibitors; purified TGR, DTNB reduction, TNB absorbance 405 nm; 360,000 compounds, 3% hits; Q962Y6; further: nearly all actives have a fitted effect of over 60% in size
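Kinetic colorimetric format: TGR-catalysed, NADPH-driven DTNB reduction monitored via TNB absorbance. Enzyme dispensed at 20 nM; compound exposure 15 min at room temperature before reaction start.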
Large screens that a line does not name were inactive. Unless noted, the call rests on the fitted dose curve; in most records, active means well fitted curve in the direction sought with a large enough effect; inconclusive means small, poorly fitted or top-dose-only effect, or another doubt; inactive means no such curve, though single readings can be large; an effect the other way counts as inactive or inconclusive.

NC1=NC(=O)C(CC(=O)c2ccc(Cl)cc2)S1 (stereo unspecified)	Sm TGR inh 20µM
CC(C)(C)CC(=O)NC(=S)Nc1ccccc1[N+](=O)[O-]	none
COc1ccc(OC)c(C2C(C(C)=O)=C(O)C(=O)N2CCN2CCOCC2)c1 (stereo unspecified)	Sm TGR inh inconclusive
Cc1csc(CN(C)C(=O)CC2C(=O)NCCN2Cc2ccc(Cl)c(F)c2)n1 (stereo unspecified)	Sm TGR inh 45µM
CCOc1ccccc1N(CC(=O)N1CCc2ccccc2C1)S(=O)(=O)c1ccccc1	none (no result: RE007 growth inh, NS1 function inh, LmPK inh, SARS PLP yeast)
CCOc1cc(/C=N/NC(=O)c2ccccn2)ccc1OC(=O)c1ccc(F)cc1	Sm TGR inh 50µM
Cn1c(=O)n(Cc2ccccc2Cl)c2ccccc21	none
COc1cccc2cc(C(=O)C3=C(O)C(=O)N(CCN4CCOCC4)C3c3cccc(Cl)c3)oc12 (stereo unspecified)	none
O=S(=O)(c1ccc(-c2cc(C(F)(F)F)on2)s1)N1CCN(c2ccc(F)cc2)CC1	none (no result: RE007 growth inh, NS1 function inh, LmPK inh, SARS PLP yeast)
CO[C@@]1(NC(=O)Cc2cccs2)C(=O)N2C(C(=O)O)=C(COC(N)=O)CS[C@@H]21	Sm TGR inh 35µM
Cc1cc(C)n(CCNC(=O)CC2C(=O)NCCN2Cc2ccccc2C(F)(F)F)n1 (stereo unspecified)	Sm TGR inh 35µM
CCOc1ccc(CC(=O)NCCc2sc3nc(-c4ccc(F)cc4)nn3c2C)cc1	none (no result: RE007 growth inh, NS1 function inh, LmPK inh, SARS PLP yeast)
CCCN1CCN(CC2=C(C(=O)OCC)C(c3cccc(OC)c3OC)NC(=O)N2)CC1 (stereo unspecified)	Sm TGR inh 89µM (no result: RE007 growth inh, NS1 function inh, LmPK inh, SARS PLP yeast)
COCC(C)NC(=S)Nc1ccccc1[N+](=O)[O-] (stereo unspecified)	Sm TGR inh 39.8µM (no result: NS1 function inh)
CN1C(=O)/C(=C/c2ccc(N3CCCCCC3)o2)C(=O)NC1=S	Sm TGR inh 40µM
CC(=O)OC1CCC2C3CCc4cc(O)ccc4C3CCC12C (stereo unspecified)	none (no result: NS1 function inh, LmPK inh, SARS PLP yeast, Sm TGR inh)
NC(=O)CSc1nc2c(oc3ccccc32)c(=O)n1-c1ccccc1F	none (no result: RE007 growth inh, NS1 function inh, LmPK inh, SARS PLP yeast)
O=C(CCC(=O)c1ccc(F)cc1)NC1CCCN(Cc2ccccc2F)C1 (stereo unspecified)	none
O=C(O)[C@@H]1[C@@H]2C[C@H]([C@@H](Br)[C@H]2N2C(=O)CCC2=O)[C@@H]1C(=O)O	none (no result: RE007 growth inh, LmPK inh, TbPYK inhibitor, SARS PLP yeast, Sm TGR inh)
COc1cccc(N2CCN(C(=O)CN3C(=O)COc4ccc(S(=O)(=O)N5CCC(C)CC5)cc43)CC2)c1	none (no result: RE007 growth inh, NS1 function inh, LmPK inh, SARS PLP yeast)
COc1cccc(CN2CCNC(=O)C2CC(=O)NCCn2nc(C)cc2C)c1OC (stereo unspecified)	Sm TGR inh inconclusive
CCOc1ccc(Nc2sc(C(=O)c3ccc4c(c3)OCO4)c(N)c2S(=O)(=O)c2ccc(C)cc2)cc1	none (no result: RE007 growth inh, NS1 function inh, LmPK inh, SARS PLP yeast)
COc1cc(CN(C)Cc2ccccc2)cc(OC)c1O	Sm TGR inh 11.2µM
N/N=C(/Cc1nc2ccccc2[nH]1)c1ccc([N+](=O)[O-])cc1	RE007 growth inh 13µM (no result: NS1 function inh)
Cc1cc(CNC(=O)CC2C(=O)NCCN2Cc2ccccc2C(F)(F)F)on1 (stereo unspecified)	Sm TGR inh 35µM
COc1cccc(NC(=O)CSc2nccn2C2CCCC2)c1	none (no result: RE007 growth inh, NS1 function inh, LmPK inh, SARS PLP yeast)
Cc1ccc(-c2cccc(CN3CCN(C(C)C)C(CCO)C3)c2)o1 (stereo unspecified)	Sm TGR inh 35µM
Cc1ccc(N/N=C(\Cc2nc3ccccc3[nH]2)c2ccccc2)cc1	Sm TGR inh 40µM
Cc1ccccc1CN1CCNC(=O)C1CC(=O)N(C)CCC1CCOCC1 (stereo unspecified)	Sm TGR inh inconclusive
CCN1C(=O)C(=Cc2ccc(N3CCOCC3)o2)C(=O)N(CC)C1=S	none
O=C(CN1CCC2(CC1)OCCO2)c1ccc2cc[nH]c2c1	Sm TGR inh 45µM
Cc1ccccc1CNC(=O)c1ccc2[nH]c(C)c(C)c2c1	none (no result: RE007 growth inh, NS1 function inh, LmPK inh, SARS PLP yeast)
Cc1ccc2c(c1)C(=NC1CCCCC1)c1cc3ccccc3nc1-2	none
COc1cc(/C=C/[N+](=O)[O-])ccc1OC(=O)c1cccnc1	RE007 growth inh 8.91µM, TbPYK inhibitor inconclusive, Sm TGR inh 1.78µM
CC(Oc1ccccc1)C(=O)Nc1nc(-c2ccccn2)cs1 (stereo unspecified)	RE007 growth inh inconclusive (no result: NS1 function inh, LmPK inh)
CCN(CC)CCCN1C=C2C(=O)C(C)(OC(=O)CCc3ccccc3)C(=O)C=C2C=C1c1ccc(C#N)cc1 (stereo unspecified)	Sm TGR inh 40µM
CC(C)N1CCN(Cc2ccc3c(c2)OCCO3)CC1CCO (stereo unspecified)	Sm TGR inh inconclusive
COC(=O)c1nc2nc(-c3cccs3)cc(C(F)(F)F)n2n1	none
C=CCc1ccccc1OCC(O)CNC(C)C (stereo unspecified)	Sm TGR inh 25.1µM
CC(Oc1cccc(Cl)c1)C(=O)Nc1nc(-c2ccccn2)cs1 (stereo unspecified)	RE007 growth inh 45µM (no result: NS1 function inh, LmPK inh)
N/C(=N\OC(=O)c1ccccc1Cl)c1ccccc1	LmPK inh 14.1µM
Cc1[nH]n(-c2ccccc2)c(=O)c1C(C[N+](=O)[O-])c1ccc(F)cc1 (stereo unspecified)	RE007 growth inh inconclusive
CCOCN(C(=O)Cn1cnc2cc(C)c(C)cc21)c1c(C)cccc1CC	none (no result: RE007 growth inh, NS1 function inh, LmPK inh, SARS PLP yeast)
COc1ccc(CC(=O)NCc2n[nH]c(=S)n2-c2ccccc2)cc1	TbPYK inhibitor inconclusive (no result: NS1 function inh)
Cc1ccc(-n2c(COc3cccc(C)c3)n[nH]c2=S)cc1	LmPK inh inconclusive, TbPYK inhibitor 15.8µM
Cc1ccc(C2C(C(=O)c3cc4ccccc4o3)=C(O)C(=O)N2CCN2CCOCC2)o1 (stereo unspecified)	Sm TGR inh 22µM
Cc1ccc(N2CCN(C(=O)c3nn(C)c4c3CSc3ccccc3-4)CC2C)cc1 (stereo unspecified)	none (no result: RE007 growth inh, NS1 function inh, LmPK inh, SARS PLP yeast)
COc1ccc(-n2c(COc3ccccc3)n[nH]c2=S)cc1	TbPYK inhibitor 11.2µM
C(=N\Nc1nc2ccccc2s1)/c1ccc2c(c1)OCO2	none
N/C(=N\OC(=O)c1ccc(Cl)cc1Cl)c1ccc(Cl)cc1	RE007 growth inh inconclusive
Cc1ccc(C(C[N+](=O)[O-])c2c(C)[nH]n(-c3ccccc3)c2=O)cc1 (stereo unspecified)	RE007 growth inh 20µM
CC(=O)c1ccc(OCCCC(=O)Nc2ccc(S(=O)(=O)N3CCOCC3)cc2)cc1	SARS PLP yeast 11µM (no result: NS1 function inh, LmPK inh)

From PubChem
